Measured values from the supplement of paper PMC10338343.
± gives the standard deviation.

test system: MILI (PIWIL2) piRISC loaded with L1MC piRNA (26 nt); test: pre-steady-state target cleavage rate (min^-1); guide: L1MC piRNA 5'p-UAACUAAAUACUAUGCAAGCUGUAGG; MIWI and MILI are mouse PIWI proteins and EfPiwi is from a freshwater sponge; tags in brackets are library labels; higher = faster piRNA-guided slicing of the target; conditions: auxiliary factor: 500 nM mouse GTSF1
Outline: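 Cleave-'n-Seq: 1 nM active affinity-purified piRISC with one synthetic guide and 0.1 nM transcribed, DNA-blocked target RNA library were mixed, with or without 500 nM GTSF1 partner protein, in HEPES–potassium acetate buffer at 33 °C for 0–8 or 0–960 min. Uncleaved targets were sequenced and normalised to depth and to weakly complementary targets, three trials were pooled, and k3 was capped at 0.0001 min^-1. The pre-steady-state cleavage rate was fitted […].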

Row | Sequence | pre-steady-state target cleavage rate
1 | UCCUCGUACAGCUUGCAUAGUAUUUAGUUA | 0.32 ± 0.015
2 | UCCUGGAUGUCCUUGCUUAGUAAUUAGUUA | 0.0235 ± 0.0061
3 | UCCUGGAUGUGCUUGCAAAGUAAUUAGUUA | 0.0171 ± 0.0056
4 | UCCUGGAUGAGCUUGCAAAGUAUAUAGUUA | 0.148 ± 0.02
5 | UCCUGGAUGUCCUUGCAAAGUAUUAAGUUA | 0.0398 ± 0.0098
6 | UCCUGGAUGAGCUAGCAUAGUAUUUAGUUA | 0.2 ± 0.018
7 | UCCUGGUACAGCAUGGAUAGUAUUUAGUUA | 0.197 ± 0.019
8 | UCCUGGAACUGCUUGGAUAGUAUUUAGUUA | 0.222 ± 0.013
9 | UCCUGGAACAGCUUGCUAUGUAUUUAGUUA | 0.0569 ± 0.017
10 | UCCUGGAUGUCGUUGCAUAGUAUUUGAGUUA | 0.145 ± 0.034
11 | UCCUGGAUGAGCUUGCUUAGUUUUUAGUUA | 0.0134 ± 0.0052
12 | UCCUGGAUGUCCUUGAAUAGUAUUUAGUUA | 0.122 ± 0.023
13 | UCCUGGAUGUCGUUGCAUAGUAAUUAGUUA | 0.116 ± 0.022
14 | UCCUGGUACAGCAUGCAUAGUAUUUUGUUA | 0.11 ± 0.022
15 | UCCUCCAACAGCUUGCAUAGUAUUUAGUUA | 0.329 ± 0.017
16 | UCCUGGAUGUCGAUGCAUGGUAUUUAGUUA | 0.0229 ± 0.0078

same assay, conditions: auxiliary factor: none (no GTSF1)

Row | Sequence | pre-steady-state target cleavage rate
17 | UCCUGGAUGUCGUUGCAUAGUAUUUAGUAUA | 0.00811 ± 0.0035
18 | UCCUGGAUCAGGAAGCAUAGUAUUUAGUUA | 0.00311 ± 0.0023
19 | UCCUGGAUGUCCUUGCAUAGUAAUUUAGUUA | 0.00555 ± 0.0026
20 | UCCUGGAACAGCUUGCAAUGUAUUUAGUAA | 0.00326 ± 0.0026
21 | UCCUGCUCCAGCUUGCAUAGUAUUUAGUUA | 0.00969 ± 0.0026
22 | UCCUGGAUGUCCUUGCAUAGUAUUUACGUUA | 0.00693 ± 0.003
23 | UCCUGGUACAGCUUGCAUAGUUAUUUAGUUA | 0.00549 ± 0.0044
24 | UCCUGCUACAGCUUGCAUUGUAUUUUGUUA | 0.00301 ± 0.0027
25 | UCCUGGAUGAGCUUGCAAAGUAUUUAGUAA | 0.00635 ± 0.0025
26 | UCCUGGAUCAGCUUGCUAUGUAUUUAGUUA | 0.00553 ± 0.0022
27 | UCCUGGAUCACCUUGCUUAGUAUUUAGUUA | 0.008 ± 0.0023
28 | UCCUGGAUGUCGUAGCAUAGUAUAUAGUUA | 0.0048 ± 0.0023
29 | UCCUGGAUCUGCUUGCAUAGUAUUUACUUA | 0.00348 ± 0.0027
30 | UCCUGGAUGAGCUUCCUUAGUAUUUAGUUA | 0.00577 ± 0.0024
31 | UCCUGGUACAGUCUUGCAUAGUAUUUAGUUA | 0.0122 ± 0.0047
32 | UCCUGGAACAGCUUGCAUAGUUUUUAGUUA | 0.00493 ± 0.0022
33 | UCCUGGAUGAGCUUGCAUAGUAUUUAGAUA | 0.00291 ± 0.0024
34 | UCCUGGAUGUGCUUGCAUUGUAAUUAGUUA | 0.00338 ± 0.0033
35 | UCCUGGAUGAGCUUCCAAAGUAUUUAGUUA | 0.00379 ± 0.0027
36 | UCCUGGAUGUCGUUGCAUAGUAUUUAGUUC [g2:g18:cont:t1C] | 0.00738 ± 0.0026

Row | Sequence | pre-steady-state target cleavage rate
37 | UCCUGGAUGUCGAUGCAUAGUAAUUAGUUA | 0.00499 ± 0.0021
38 | UCCUGGAUGAGCAUGCAUAGUAUUUAGAUA | 0.00498 ± 0.0025
39 | UCCUGGAUCAGCUUGCAAAGUAAUUAGUUA | 0.00502 ± 0.0023
40 | UCCUGGUACUGCUUGCAUACUAUUUAGUUA | 0.00418 ± 0.0039
41 | UCCUCGUACAGCUUGCAUAGUAUUUAGUUA | 0.0108 ± 0.0022
42 | UCCUGGAUGUCCUUGCUUAGUAAUUAGUUA | 0.00598 ± 0.0019
43 | UCCUGGAUGUGCUUGCAAAGUAAUUAGUUA | 0.00395 ± 0.0028
44 | UCCUGGAUGAGCUUGCAAAGUAUAUAGUUA | 0.00576 ± 0.0029
45 | UCCUGGAUGUCCUUGCAAAGUAUUAAGUUA | 0.00691 ± 0.0023
46 | UCCUGGAUGAGCUAGCAUAGUAUUUAGUUA | 0.00679 ± 0.0019
47 | UCCUGGUACAGCAUGGAUAGUAUUUAGUUA | 0.0172 ± 0.0046
48 | UCCUGGAACUGCUUGGAUAGUAUUUAGUUA | 0.0109 ± 0.0023
49 | UCCUGGAACAGCUUGCUAUGUAUUUAGUUA | 0.00412 ± 0.0022
50 | UCCUGGAUGUCGUUGCAUAGUAUUUGAGUUA | 0.00339 ± 0.0032
51 | UCCUGGAUGAGCUUGCUUAGUUUUUAGUUA | 0.00418 ± 0.0026
52 | UCCUGGAUGUCCUUGAAUAGUAUUUAGUUA | 0.011 ± 0.0029
53 | UCCUGGAUGUCGUUGCAUAGUAAUUAGUUA | 0.00563 ± 0.002
54 | UCCUGGUACAGCAUGCAUAGUAUUUUGUUA | 0.00364 ± 0.0034
55 | UCCUCCAACAGCUUGCAUAGUAUUUAGUUA | 0.00861 ± 0.0027
56 | UCCUGGAUGUCGAUGCAUGGUAUUUAGUUA | 0.00372 ± 0.0028
